GPT2 inhibitor = Primary qHTS assay for inhibitors of Glutamate pyruvate transaminase 2 (GPT2). 0.25% of 100,000 active. Potency, µM (doses to about 57.7 µM), for inactives: at the top dose activity change, negative = inhibition, usual class: inhibitors. Recombinant GPT2, coupled pyruvate oxidase/HRP Amplex Red fluorescence. AID 1671188, 2021; also: % is scaled to controls: 0 for no effect and ±100 for the full control effect; nearly all actives have a fitted effect of over 60% in size
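Inhibition is scored from Amplex Red fluorescence generated when pyruvate oxidase and HRP act on pyruvate released by GPT2. Reactions contain 10ng/uL enzyme, 250uM a-KG and 2mM L-alanine and run 30 min at room temperature.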
hNpr1 antagonist = Natriuretic polypeptide receptor (hNpr1) antagonism - Primary qHTS; Atrial natriuretic peptide receptor 1 (Homo sapiens), P16066; HEK293 hNpr1 GloSensor cGMP, ANP-stimulated luminescence; Potency, µM (top dose mostly 46.3 µM), inactives show top-dose activity change, negative = inhibition, most hits filed as inhibitors; 1.6% of 76,000 active; calls by dose curve; also: % is scaled to controls: 0 for no effect and ±100 for the full control effect; nearly all actives have a fitted effect of over 60% in size
Target sequence (P16066 whole entry, looked up): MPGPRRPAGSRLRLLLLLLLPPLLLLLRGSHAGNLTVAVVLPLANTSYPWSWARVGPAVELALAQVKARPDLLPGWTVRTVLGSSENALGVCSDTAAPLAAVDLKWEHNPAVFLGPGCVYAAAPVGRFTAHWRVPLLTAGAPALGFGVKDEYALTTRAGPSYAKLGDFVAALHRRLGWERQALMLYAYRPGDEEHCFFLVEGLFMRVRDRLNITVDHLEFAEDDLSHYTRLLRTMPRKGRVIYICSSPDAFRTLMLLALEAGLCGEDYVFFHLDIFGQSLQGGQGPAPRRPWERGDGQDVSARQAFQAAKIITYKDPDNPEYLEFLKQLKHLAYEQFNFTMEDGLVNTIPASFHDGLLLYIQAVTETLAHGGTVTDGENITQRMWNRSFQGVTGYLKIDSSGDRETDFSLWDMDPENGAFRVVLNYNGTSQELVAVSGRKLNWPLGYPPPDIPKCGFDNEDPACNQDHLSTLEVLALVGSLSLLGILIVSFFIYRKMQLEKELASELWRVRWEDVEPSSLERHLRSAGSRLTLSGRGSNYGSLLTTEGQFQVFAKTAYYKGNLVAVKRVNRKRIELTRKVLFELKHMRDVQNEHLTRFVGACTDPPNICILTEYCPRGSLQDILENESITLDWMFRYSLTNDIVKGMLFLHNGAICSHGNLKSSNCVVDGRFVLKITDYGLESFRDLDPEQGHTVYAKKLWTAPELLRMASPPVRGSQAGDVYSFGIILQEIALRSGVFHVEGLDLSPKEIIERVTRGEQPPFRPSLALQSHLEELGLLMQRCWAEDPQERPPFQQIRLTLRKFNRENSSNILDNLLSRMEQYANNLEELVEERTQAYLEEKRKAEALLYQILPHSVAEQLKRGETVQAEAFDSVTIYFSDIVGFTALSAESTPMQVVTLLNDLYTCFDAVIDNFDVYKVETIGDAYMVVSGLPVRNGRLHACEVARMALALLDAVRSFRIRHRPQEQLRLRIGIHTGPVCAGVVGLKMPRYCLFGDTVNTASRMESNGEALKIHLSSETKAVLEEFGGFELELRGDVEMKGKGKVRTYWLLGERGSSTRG
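Compound pre-incubated 30 min at room temperature on GloSensor-loaded HEK293 cells stably carrying hNpr1 and the pGS-40F cGMP biosensor. Stimulation uses hNppA at 0.1 nM final; luminescence is taken at baseline and 20 min post-agonist.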
HEK cytotox = Cytotoxic Profiling in HEK 293 Cell Line of Diverse Libraries Using Quantitative High-Throughput Screening. AID 1345083, 2018. 6.6% of 94,000 active. HEK 293 viability, ATP luminescence (CellTiter-Glo), 48-72 h. Potency, µM (highest dose often 115 µM), inactives show at the top dose activity change, negative = cytotoxicity, hits mostly inhibitors; also: % is scaled to controls: 0 for no effect and ±100 for the full control effect; nearly all actives have a fitted effect of over 60% in size
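Cells seeded first (HEK 293, 250 cells/well), then compound added by pintool. Incubation ran 48 or 72 hr at 37 degree Celsius. CellTiter-Glo was added and luminescence imaged after 10 min at room temperature.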
3T3 cytotox = Cytotoxic Profiling in NIH 3T3 Cell Line of Diverse Libraries Using Quantitative High-Throughput Screening; AID 1345082, 2018; NIH 3T3 viability, CellTiter-Glo ATP luminescence, 48-72 h; Potency, µM (highest dose often 96.7 µM), without a hit: top-dose activity change, negative = cytotoxicity, actives largely listed as inhibitors; 4.3% of 94,000 active; also: % is scaled to controls: 0 for no effect and ±100 for the full control effect; nearly all actives have a fitted effect of over 55% in size
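Cytotoxicity was measured by CellTiter-Glo ATP luminescence after 48 or 72 h compound exposure at 37 °C. Mouse NIH 3T3 fibroblasts were seeded at 400 cells/well and dosed by 23 nL pin transfer.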
FLuc inh-1 = Firefly luciferase inhibition profiling of diverse chemical library using quantitative high-throughput screening. Luciferin 4-monooxygenase (Photinus pyralis), P08659. purified P. pyralis luciferase, luminescence, biochemical. Potency, µM (top dose mostly 115 µM), usual class: inhibitors. 2.5% of 76,000 active. AID 1347043, 2019; also: % is scaled to controls: 0 for no effect and ±100 for the full control effect; nearly all actives have a fitted effect of over 65% in size
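Luminescence read by CCD imaging after purified firefly luciferase (10nM final) was added to substrate buffer holding 10uM D-luciferin and 10uM ATP, pH 7.5, pre-dosed with compound.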
FLuc SDR no ATP = Firefly luciferase (FLuc-C-HiBiT) SDR gain of signal screen - without ATP; AID 1963318, 2024; Potency, µM (series often up to 32.7 µM), for the others: at the highest dose activation (signal gain), hits mostly activators; shares compounds with FLuc inh-1; Purified FLuc-C-HiBiT, Nano-Glo HiBiT luminescence, no ATP; 7.8% of 1,300 active; also: nearly all actives have a fitted effect of over 55% in size
FLuc SDR ATP = Firefly luciferase (FLuc-C-HiBiT) SDR gain of signal screen - plus ATP; shares compounds with FLuc inh-1; purified FLuc-C-HiBiT + ATP, HiBiT complementation luminescence; Potency, µM (series often up to 32.7 µM), for inactives: at the top dose activation (gain of signal), usual class: activators; 8.7% of 1,300 active; AID 1963319, 2024;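 also: signal reports ligand binding via conformational change of the enzyme rather than luciferase catalysis; % of control where 0% means no effect; nearly all actives have a fitted effect of over 55% in size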
FLuc inh-2 = Firefly luciferase (FLuc-C-HiBiT) enzymatic inhibition screen - Functional assay; shares compounds with FLuc inh-1; purified FLuc-C-HiBiT enzyme, luciferin luminescence; Potency, µM (highest dose often 32.7 µM), for the others: top-dose activity change, negative = inhibition, usual class: inhibitors; 42% of 1,300 active; also: % is scaled to controls: 0 for no effect and ±100 for the full control effect; nearly all actives have a fitted effect of over 70% in size
An asterisk follows results filed as active; [ ] = another dose, or the depositor's remark. Compounds with a hit are over-represented: about 10% of the library has one in this group of screens. Unless noted, calls follow the shape of the dose curve; as a rule, active = well fitted curve in the direction sought with a large enough effect; inconclusive = small, poorly fitted or top-dose-only effect, or another doubt; inactive = no such curve, though single readings can be large; an effect the other way counts as inactive or inconclusive. Potency is read from the fitted curve at half-maximal effect.

For Fc1ccccc1Cc1cn2cc(-c3ccc(Cl)cc3)nc2s1 the results were FLuc SDR no ATP 20%, FLuc SDR ATP inconclusive and FLuc inh-2 1.6µM*.
`CN1CCC(Oc2ccc(C(=O)NCCc3ccncc3)cn2)CC1` gave GPT2 inhibitor inactive, hNpr1 antagonist 5%, HEK cytotox -21%, 3T3 cytotox 5% and FLuc inh-1 inactive.
CN1c2cc(C(=O)NCc3ccc(F)cc3F)ccc2C(=O)N2CCCCC21 (centres undefined) was read as GPT2 inhibitor -5%, hNpr1 antagonist 5%, HEK cytotox inconclusive, 3T3 cytotox -12% and FLuc inh-1 inactive.
For Cc1ccc(-c2cccc(COc3cnc4c(ccn4CC(=O)O)c3)c2)cc1 the results were GPT2 inhibitor inactive, hNpr1 antagonist 3%[70.6 µM], HEK cytotox inconclusive, 3T3 cytotox -22%[138 µM], FLuc inh-1 7.9µM*, FLuc SDR no ATP 13%[49.3 µM], FLuc SDR ATP 12%[49.3 µM] and FLuc inh-2 inconclusive.
Screening COc1cccc(CC(=O)Nc2ccc(-c3nc4ccccc4s3)cc2Cl)c1 returned FLuc SDR no ATP 13%, FLuc SDR ATP 9% and FLuc inh-2 -9%.
`O=C1N(c2ccccc2)CC12CCN(S(=O)(=O)Cc1ccccc1)CC2` gave GPT2 inhibitor inactive, HEK cytotox inconclusive and 3T3 cytotox inconclusive.
Screening Cc1ccc2nc(-c3ccc(N)cc3)sc2c1S(=O)(=O)O returned FLuc SDR no ATP inconclusive, FLuc SDR ATP inconclusive and FLuc inh-2 2.5µM*.
Screening CCc1ccc(N2CC(c3noc(-c4ccc(N(C)C)cc4)n3)CC2=O)cc1 (centres undefined) returned GPT2 inhibitor inconclusive, hNpr1 antagonist -5%, HEK cytotox -5%, 3T3 cytotox -16% and FLuc inh-1 inactive.
For O=C([C@H]1CCCN1C(=O)c1ccccc1)N1CCC(N2CCOC2=O)CC1 the results were GPT2 inhibitor inactive, HEK cytotox inactive and 3T3 cytotox 3%.
Screening COc1ccc(-c2cc(N3CCCC(NC(=O)c4ccc5c(c4)OCO5)C3)n[nH]2)cc1 (centres undefined) returned GPT2 inhibitor inconclusive, hNpr1 antagonist -20%, HEK cytotox inconclusive, 3T3 cytotox inconclusive, FLuc inh-1 11µM*, FLuc SDR no ATP 24%, FLuc SDR ATP 15% and FLuc inh-2 inconclusive.
`O=C(CCCS(=O)(=O)c1ccc(Cl)cc1)Nc1ccc(O)c(-c2nc3ccccc3s2)c1` gave FLuc SDR no ATP 17%, FLuc SDR ATP 10% and FLuc inh-2 0%.
Screening O=C1CCc2cc(NC(=O)c3n[nH]c4ccccc34)ccc2N1 returned GPT2 inhibitor -1%, hNpr1 antagonist -26%, HEK cytotox inconclusive, 3T3 cytotox inconclusive, FLuc inh-1 2.8µM*, FLuc SDR no ATP inconclusive, FLuc SDR ATP inconclusive and FLuc inh-2 3.1µM*.
For O=C(NCc1ccncc1)C1CCN(C(=O)c2ncn3c2COC(c2ccc(F)cc2)C3)CC1 (centres undefined) the results were GPT2 inhibitor inactive, hNpr1 antagonist 1%, HEK cytotox 7%, 3T3 cytotox inactive, FLuc inh-1 7.9µM*, FLuc SDR no ATP 13%, FLuc SDR ATP inconclusive and FLuc inh-2 inconclusive.
Screening COc1ccc(Nc2cnc3ccc(N(C)Cc4cccnc4)nn23)cc1 returned GPT2 inhibitor 1%[88.5 µM], hNpr1 antagonist -15%[70.6 µM], HEK cytotox inconclusive, 3T3 cytotox inconclusive and FLuc inh-1 inactive.
For COc1cccc(-c2nc3cc(NC(=O)c4ccc(C)c([N+](=O)[O-])c4)ccc3s2)c1 the results were FLuc SDR no ATP 9%, FLuc SDR ATP 9% and FLuc inh-2 -15%.
For CCOC(=O)C1CCN(C(=O)c2ccc3oc(-c4ccnc(Cl)c4)nc3c2)CC1 the results were GPT2 inhibitor inactive, HEK cytotox -13% and 3T3 cytotox -16%.
Screening COc1ccccc1-c1cccc(CN2CCC(N[S+](=O)([O-])c3cccs3)CC2)c1 returned GPT2 inhibitor 3%, HEK cytotox inconclusive and 3T3 cytotox inconclusive.
`O=C(O)c1ccnc(-c2ccnc(NCc3noc(C4CCCC4)n3)n2)c1` gave GPT2 inhibitor inactive, hNpr1 antagonist 5%, HEK cytotox inactive, 3T3 cytotox -6% and FLuc inh-1 inactive.
`Cc1ccc(C2Cn3nnc(C(=O)N4CCC(C(=O)NCCc5cccs5)CC4)c3CO2)cc1` (centres undefined) gave GPT2 inhibitor inactive, hNpr1 antagonist -1%, HEK cytotox 1%, 3T3 cytotox -10%, FLuc inh-1 10µM*, FLuc SDR no ATP 12%, FLuc SDR ATP inconclusive and FLuc inh-2 inconclusive.
Screening COc1ccc2nc(-c3ccc(N4CCN(C(=O)OC(C)(C)C)CC4)cc3)sc2c1 returned FLuc SDR no ATP 16%, FLuc SDR ATP 9% and FLuc inh-2 inconclusive.
`CSC(=S)Nc1ccc(-c2nc3ccc(C)cc3s2)cc1` gave FLuc SDR no ATP 25%, FLuc SDR ATP 19% and FLuc inh-2 2.5µM*.
Screening O=C(Nc1ccc2c(c1)OCCO2)N1CCC(c2nc(C3CCOCC3)no2)CC1 returned GPT2 inhibitor inactive, hNpr1 antagonist 1%, HEK cytotox -4%, 3T3 cytotox -18%, FLuc inh-1 10µM*, FLuc SDR no ATP 19%, FLuc SDR ATP 15% and FLuc inh-2 inconclusive.
For Cn1ncc(N2CCCC(CC(=O)Nc3ccc(Cl)cc3)C2)cc1=O (centres undefined) the results were GPT2 inhibitor inactive, hNpr1 antagonist 4%, HEK cytotox -35%, 3T3 cytotox inconclusive and FLuc inh-1 inactive.
